# Whole data set: some 39,000 sequences, median “fluorescence intensity (a.u.)” near 4,300, cut for the highest 2% near 39,000. The list comes from a sample in which the highest values are over-represented; it also holds similar and randomly drawn sequences.
# Target: T1, OsSMF1 (Oryza sativa, UniProt Q6ZLB0 1-436)
# T1 sequence: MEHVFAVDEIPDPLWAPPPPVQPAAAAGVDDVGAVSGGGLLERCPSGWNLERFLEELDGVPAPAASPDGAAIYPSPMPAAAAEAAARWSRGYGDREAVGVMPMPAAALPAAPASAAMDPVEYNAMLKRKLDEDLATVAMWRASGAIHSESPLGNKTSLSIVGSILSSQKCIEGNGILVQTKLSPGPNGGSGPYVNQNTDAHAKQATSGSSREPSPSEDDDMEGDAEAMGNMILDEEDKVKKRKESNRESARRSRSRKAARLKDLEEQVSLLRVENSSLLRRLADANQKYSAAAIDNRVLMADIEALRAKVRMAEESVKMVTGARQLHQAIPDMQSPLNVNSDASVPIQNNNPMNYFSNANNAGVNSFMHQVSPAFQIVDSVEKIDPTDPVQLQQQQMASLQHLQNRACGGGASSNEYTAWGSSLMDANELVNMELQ
# Experiment: protein-binding microarray (RPBM); PBS, 2% BSA, 51.3 ng/ul salmon testes DNA, 50 uM zinc acetate, 200 nM TF, 25 C, 1 h; high values mean tight binding
# Details: protein: recombinant; tags: N-terminal polyhistidine and DsRed monomer fusion (pET32a); chain copies: 2; label: CyDye5-dUTP incorporated in the synthesized complementary strand; 3' TTTTT single-stranded linker to array surface; dsDNA, one strand shown
# Outline: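 In PBS with 2% BSA, salmon testes DNA and 50 µM zinc acetate, 200 nM protein was incubated on a custom Agilent array at 25 °C for 1 h and then washed off. The array had been made double-stranded by primer extension with Cy5-dUTP and blocked with 2% BSA. The proteins were transcription factors fused N-terminally to polyhistidine and DsRed, expressed in E. coli BL21-CodonPlus and purified on Ni–NTA. The binding signal is per-feature fluorescence intensity (arbitrary units) from an Axon 4000B scanner.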
row,Sequence,binding signal
1,ATGGCTGTTGATTTTAATAGTGCAGGAGTGGTTTATAGCTCGGAGTCACCTAGTGCAG,4220 fluorescence intensity (a.u.)
2,TTCATTGACCGAGAACGATAGCACGCATCACATCAGCATCCGGAGTCACCTAGTGCAG,3250 fluorescence intensity (a.u.)
3,GCCGATTGCAATTTCGTCATCACTGCGGTTAGGATTACACCGGAGTCACCTAGTGCAG,4340 fluorescence intensity (a.u.)
4,CGTCCACCGCGCCGCCGCCGCCCTCCGTCACGCGCGCGCTCGGAGTCACCTAGTGCAG,3270 fluorescence intensity (a.u.)
5,AATTTGGATTTGAATTATATCTGATTCAAATTTGAATTTGCGGAGTCACCTAGTGCAG,3270 fluorescence intensity (a.u.)
6,CGCACCCGCACAGCACCACACCACCTGCCTAGCGCCAAGCCGGAGTCACCTAGTGCAG,3560 fluorescence intensity (a.u.)
7,ATTTTATTGCCACATAAGCGCCACGTCAATGCCACGTGGGCGGAGTCACCTAGTGCAG,56000 fluorescence intensity (a.u.)
8,ACATCCGAGAGACTAGGCCGACAAATCACCACCGACACGTCGGAGTCACCTAGTGCAG,5890 fluorescence intensity (a.u.)
9,CCGGGAAGGGAGAGGGAGAGAGGAGTCGGGGCGAGAAGTGCGGAGTCACCTAGTGCAG,3500 fluorescence intensity (a.u.)
10,GTCCCGCGCATTGGCGACGCGCGACCGGCACGGTCCCGCACGGAGTCACCTAGTGCAG,13500 fluorescence intensity (a.u.)
11,TCCCCAAGTCAGTCAATGCCATCACTGTCATCTGCTCTCACGGAGTCACCTAGTGCAG,3200 fluorescence intensity (a.u.)
12,ATTCACTGATAATAGAGACCCACACGTTAGTATTGGAGTACGGAGTCACCTAGTGCAG,3140 fluorescence intensity (a.u.)
13,TCAGCTGGCATGCATGGCAACATATATATGGCTGGAAGTACGGAGTCACCTAGTGCAG,40000 fluorescence intensity (a.u.)
14,GGTTGAAGTTAATACGTGCCAAATCTATAACTTTATTCCGCGGAGTCACCTAGTGCAG,3300 fluorescence intensity (a.u.)
15,AAATGCTGACTGGACTGCCACGTGTACGCCACGTAGACCACGGAGTCACCTAGTGCAG,45400 fluorescence intensity (a.u.)
16,AGTGCCTATGTGGCGTTGACGTGGCGCTTACGTGGCAATTCGGAGTCACCTAGTGCAG,27500 fluorescence intensity (a.u.)
17,TCAATCATGAGGACATGGTAATATATTGCTTGTGTTGCTTCGGAGTCACCTAGTGCAG,3550 fluorescence intensity (a.u.)
18,GACAGATGTGCTGAGTGCTGACGTGGTTAAACTAACCTCGCGGAGTCACCTAGTGCAG,16100 fluorescence intensity (a.u.)
19,GAGAAGAAGGCCACCTCACCACTAAAGGAGGAGGAGGAGGCGGAGTCACCTAGTGCAG,43500 fluorescence intensity (a.u.)
20,TCTCAACCCTCAGGTAATCTACTGCTGCGCGTGGTGAATCCGGAGTCACCTAGTGCAG,4080 fluorescence intensity (a.u.)
21,GCTCCTCGCGCTGCTCATCATCCTCCCCTCCACGCCGCCGCGGAGTCACCTAGTGCAG,4730 fluorescence intensity (a.u.)
22,CGTTGGCGTCCACCACGGCCACCGCCACGCCGCTCGTGTTCGGAGTCACCTAGTGCAG,4420 fluorescence intensity (a.u.)
23,ACAAGCCACGTAGGCGCCACGTCAGCCAAAACCGCCTTCACGGAGTCACCTAGTGCAG,44100 fluorescence intensity (a.u.)
24,AGCTAGAACGCACAGACTTTAGGCTTTAGGTACGATGATGCGGAGTCACCTAGTGCAG,43300 fluorescence intensity (a.u.)

# From PMC7819943, “Rice protein-binding microarrays: a tool to detect cis-acting elements near promoter regions in rice”
